Inconclusive results are not listed. Active and inactive are the calls of the source. Calls come from the whole dose curve; as a rule, active = well fitted cell-killing curve with a large enough effect in the repeat runs; inconclusive = weak or mixed curves, or effect the other way; inactive = flat fitted curve, though single readings scatter.
assay: qHTS assay to identify small molecule that activate the aryl hydrocarbon receptor (AhR) signaling pathway - cell viability counter screen (AID 743086); conditions: HepG2-AhR-luc viability, CellTiter-Fluor, 24 h; series mostly up to 70.3 µM; viability change, negative = cytotoxic: at the top concentration;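 note: HepG2 liver cells carrying the AhR DRE luciferase reporter; nearly all actives have a fitted effect of over 45% in size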
Excerpt: U.S. Tox21 Program National Center for Advancing Translational Sciences [NCATS] NIH Chemical Genomics Center [NCGC] U.S. Environmental Protection Agency [EPA] National Institutes of Environmental Health Sciences [NIEHS] National Toxicology Program [NTP] U.S. Food and Drug Administration [FDA] Tox21 Assay overview: The Aryl hydrocarbon Receptor (AhR), a member of the family of basic helix-loop-helix transcription factors, is crucial to adaptive responses to environmental changes. AhR mediates cellular responses to environmental pollutants such as aromatic hydrocarbons through induction of phase I and II enzymes but also interacts with other nuclear receptor signaling pathways A cell based HepG2-AhR-luc assay (HG2L7.5c1 cell line, developed by Dr. Michael S. Denison, University of California at Davis) was used to assess the activation of AhR. HepG2 (human hepatocellular carcinoma) cells were stably transfected with an Ah receptor-responsive firefly luciferase reporter gene plasmid containing 20 dioxin responsive elements and luciferase reporter gene. Increased luciferase activity can be used to identify the compounds that induce AhR activation. The cytotoxicity of the compounds screened against the HepG2-AhR-luc cell line was tested in parallel by measuring the cell viability using CellTiter-Fluor assay in the same wells.
Tox21 Assay Protocol Summary: 4000 cells in 5 uL/well were dispensed into white wall/solid bottom 1536-well plates using a Multidrop Combi (Thermo Fisher Scientific Inc., Waltham, MA) dispenser. After the assay plates were incubated at 37C for 5 h, 23 nL of compound or DMSO vehicle was transferred to the assay plates by a pintool station (Kalypsys, San Diego, CA). The plates were incubated at 37C for 24 hr. For cell viability measurement, 1 ul/well of CellTiter-Fluor reagent (Promega, Madison, WI) was added into the assay plates using a Flying Reagent Dispenser (FRD) (Aurora Discovery, CA),and then the assay plates were incubated at 37C for 30 min. The fluorescence intensity in the plates was measured using a ViewLux plate reader (PerkinElmer, Shelton, CT), followed by the addition of 4 uL of ONE-Glo Luciferase Assay reagent (Promega) using an FRD (Aurora Discovery). After the assay plates were incubated at room temperature for 30 min, luminescence intensity was measured using a ViewLux plate reader (Perkin Elmer).
% is set by controls: 0 for no effect and ±100 for the full control effect.

Row | SMILES | viability change, negative = cytotoxic | outcome
1 | COc1nc(C)nc(NC(=O)NS(=O)(=O)c2ccccc2OCCCl)n1 | 8.44% (inactive) | –
2 | CC(=O)N(CC(O)CN(C(C)=O)c1c(I)c(C(=O)NCC(O)CO)c(I)c(C(=O)NCC(O)CO)c1I)c1c(I)c(C(=O)NCC(O)CO)c(I)c(C(=O)NCC(O)CO)c1I (stereo not given) | -0.144% [at 32.5 µM] (inactive) | –
3 | C=CCCCCCCCCO | 15.1% (inactive) | –
4 | CCC1(C)NC(=O)NC1=O (stereo not given) | 9.19% (inactive) | –
5 | CC1(C)O[C@@H]2C[C@H]3[C@@H]4CCC5=CC(=O)CC[C@]5(C)[C@@]4(F)[C@@H](O)C[C@]3(C)[C@]2(C(=O)CCl)O1 | 7.15% [at 32.5 µM] (inactive) | –
6 | CC(CNC1CCCCC1)OC(=O)c1ccccc1 (stereo not given) | 5.66% [at 32.5 µM] (inactive) | –
7 | OCc1ccccc1O | -0.929% (inactive) | –
8 | CC(C)OC(C)C | -7% [at 95 µM] (inactive) | –
9 | CCCC1CCC(=O)O1 (stereo not given) | 16.5% (inactive) | –
10 | CCCCc1ccc2nc(NC(=O)OC)[nH]c2c1 | -1.19% [at 32.5 µM] (inactive) | –
11 | CCCCOc1cc(C(=O)NCCN(CC)CC)c2ccccc2n1 | -9.17% [at 32.5 µM] (inactive) | –
12 | CO[Si](C)(C)OC | 3.76% (inactive) | –
13 | CC(=O)N[C@@H](CC(C)C)C(=O)O | 9.88% (inactive) | –
14 | C[C@]12C(=O)OC(=O)[C@H]1[C@H]1C=C[C@@H]2C1 | 1.47% [at 95 µM] (inactive) | –
15 | OCCN1CCN(CCO)CC1 | 1.26% [at 95 µM] (inactive) | –
16 | COC(=O)C(C)O (stereo not given) | 1.49% [at 95 µM] (inactive) | –
17 | CCc1cc(Cl)c(OC)c(C(=O)NC[C@@H]2CCCN2CC)c1O | – | inactive
18 | C=CC(C)(O)CC/C=C(\C)CCC=C(C)C (stereo not given) | – | inactive
19 | FC(F)(F)C(F)(F)C(F)(F)C(F)(F)C(F)(F)C(F)(F)C(F)(F)C(F)(F)Br | -1.14% (inactive) | –
20 | Cc1c(N)cccc1N | -1.02% [at 95 µM] (inactive) | –

Row | SMILES | viability change, negative = cytotoxic | outcome
21 | CCOC(=O)CS | 9.95% [at 95 µM] (inactive) | –
22 | CCOc1ccc2nc(N)sc2c1 | 8.76% (inactive) | –
23 | CC(=O)OC(C)OC(C)=O | -5.65% [at 95 µM] (inactive) | –
24 | O=C1CCC(C2CCCCC2)CC1 | 5.42% (inactive) | –
25 | CC(C)CC(=O)OCc1ccccc1 | -3.43% (inactive) | –
26 | Cn1cnc2c(F)c(Nc3ccc(Br)cc3Cl)c(C(=O)NOCCO)cc21 | -24.2% (inactive) | –
27 | OCc1c2ccccc2cc2ccccc12 | -13% [at 95 µM] (inactive) | –
28 | CC1CN(c2ccccc2)NC1=O (stereo not given) | 13% (inactive) | –
29 | Cc1cc(NS(=O)(=O)c2ccc(N)cc2)nc(C)n1 | -0.214% (inactive) | –
30 | NC1=NCC2c3ccccc3Cc3ccccc3N12 (stereo not given) | 3.07% (inactive) | –
31 | Cc1nc(-c2ccccn2)ncc1C(=O)Nn1cc(C)c2cc(F)ccc21 | 0.255% (inactive) | –
32 | CCCCC(CC)COC(=O)COc1cc(Cl)c(Cl)cc1Cl (stereo not given) | -3.62% (inactive) | –
33 | Cc1c(-c2ccccc2)oc2c(C(=O)OCCN3CCCCC3)cccc2c1=O | 0.936% [at 32.5 µM] (inactive) | –
34 | CCOc1ccc(OCC)c(Cl)c1 | 2.27% (inactive) | –
35 | Oc1ccccc1C=NCc1ccccc1 | -2.22% (inactive) | –
36 | COC(=O)c1ccc2cc(C(=O)OC)ccc2c1 | -0.806% [at 32.5 µM] (inactive) | –
37 | OCCN(CCO)c1ccccc1 | 10.6% (inactive) | –
38 | CCCOCCC | 11.6% (inactive) | –
39 | COc1cc(C)ccc1C(C)C | -11.2% (inactive) | –
40 | FC(F)(F)C(Cl)(Cl)Cl | -1.93% (inactive) | –

From PubChem BioAssay (Tox21)
